Screens deposited in PubChem BioAssay by National Center for Advancing Translational Sciences (NCATS).
SARS PLP yeast = inhibitors of SARS-CoV papain-like protease in yeast | Potency, µM (series often up to 32.9 µM), for inactives: at the top dose activity, positive = growth rescue, usual class: activators | hit rate 0.19% among 330,000 | S. cerevisiae expressing SARS-CoV PLpro, growth rescue | AID 485353; calls by dose curve; note: 0% is about no effect; nearly all actives have a fitted effect of over 55% in size
Pf growth 96h = P. falciparum growth inhibition at 96 hour, primary screen for plastid delayed-death inhibitors; Potency, µM (doses to about 28.7 µM), for the others: at the top dose activity change, negative = inhibition, usual class: inhibitors; P. falciparum luciferase reporter growth, 96 h; hit rate 6.9% among 320,000; note: % is set by controls: 0 for no effect and ±100 for the full control effect
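Readout is luminescence from an integrated firefly luciferase in P. falciparum. Red cells, 2% hematocrit and 0.05% parasitemia final, were cultured with compound through two parasite generations (96 hours) at 37 C, 5% CO2.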
Sm TGR block = blocks Schistosoma mansoni thioredoxin glutathione reductase | Potency, µM (series often up to 114 µM), without a hit: top-dose activity change, negative = inhibition, hits mostly inhibitors | purified TGR, DTNB reduction, TNB absorbance 405 nm | AID 485364 | hit rate 3% among 360,000; note: % is set by controls: 0 for no effect and ±100 for the full control effect; nearly all actives have a fitted effect of over 60% in size
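First, TGR (20 nM dispensed) and NADPH were mixed with compound. Second, a 15 min room-temperature incubation followed. Third, further NADPH and then DTNB were added to start the reaction. Finally, TNB absorbance was monitored kinetically.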
Pf growth 48h = P. falciparum growth inhibition at 48 hours (one generation); P. falciparum luciferase growth in erythrocytes, 48 h; Potency, µM (doses to about 28.7 µM), for the others: at the top dose activity change, negative = inhibition, actives largely listed as inhibitors; hit rate 5.9% among 310,000; AID 504832; note: % is set by controls: 0 for no effect and ±100 for the full control effect
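Parasite viability was followed by luminescence of a genomically integrated firefly luciferase. Cultures held 0.1% parasitemia at 2% hematocrit (final), incubated under 5% CO2 at 37 C.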
* hit, by the source's call; i = inactive; ? = inconclusive; . = no result given. Shown are actives, neighbours in structure and some others; about 12% of the full set was active somewhere. Unless noted, calls come from the whole dose curve; as a rule, active = well fitted curve in the direction sought with a large enough effect; inconclusive = small, poorly fitted or top-dose-only effect, or another doubt; inactive = no such curve, though single readings can be large; an effect the other way counts as inactive or inconclusive. Potency is the fitted concentration of half-maximal effect.

SMILES	SARS PLP yeast	Pf growth 96h	Sm TGR block	Pf growth 48h
COc1ccccc1NC(=O)Cn1cnc2c(nnn2-c2ccc(C)cc2)c1=O	0%	18%	3%	-35%
CCC1=C(OC(=O)N(CC)CC)N2C(=O)OC(=NCCc3c[nH]c4ccccc34)[C@]2(Cc2ccccc2)[C@H]2C1=CC[C@H]1C(=O)N(c3ccccc3)C(=O)[C@H]12	1%	?	0%	13µM*
CCOC(=O)Cc1csc(NC(=O)NC2(C(F)(F)F)Oc3ccc(Cl)cc3O2)n1 (stereo not drawn)	3%	?	?	.
COc1ccc(NC(=O)c2ccco2)cc1NC(=O)COc1ccc(C)cc1C	.	.	6%	.
c1ccc2c(c1)nc(N1CCCCCC1)c1ccccc12	-2%	-13%	-7%	?
c1ccc(C(c2ccccc2)c2noc(CN3CCC(c4ccncc4)CC3)n2)cc1	-1%	?	-4%	10µM*
CCOC(=O)c1ccc(Nc2nc(-c3cccnc3)nc3ccccc23)cc1	1%	79%	-14%	5.9µM*
COc1ccc(S(=O)(=O)c2c(Nc3ccc(F)cc3)sc(C(=O)c3ccc4c(c3)OCO4)c2N)cc1	.	.	-1%	.
CC(C)Oc1ccc(Cc2cnc(=S)[nH]c2N)cc1	0%	7%	71µM*	-2%
Cc1nn(C(C)(C)C)c(OC(=O)C2CCCC2)c1S(=O)(=O)c1ccccc1	-25%	10µM*	-23%	57%
c1cncc(-c2nc(NCC3COc4ccccc4O3)c3ccccc3n2)c1 (stereo not drawn)	-22%	8.3µM*	-14%	.
O=C(Nc1ccccc1N1CCCC1)C1CCN(S(=O)(=O)c2cccc(C(F)(F)F)c2)CC1	-5%	10µM*	-18%	12µM*
Cc1ccc(-c2csc(NC(=O)C[n+]3cc(-c4ccc(C)cc4)n4c3CCC4)n2)cc1	0%	-46%	-5%	?
COc1ccc(C(=O)C[n+]2ccc(N(C)C)cc2)cc1	0%	?	9%	1.2µM*
CC1(C)CC(=O)C(C=NCCN2CCN(C(=O)C34CC5CC(CC(C5)C3)C4)CC2)=C(O)C1	0%	288%	25µM*	-1%
CN(Cc1cccc2cnccc12)C(=O)CCc1nnc(CCc2ccccc2)o1	0%	?	5%	?
O=C(NCCc1nc2ccccc2[nH]1)C1CCC(=O)N(CCc2cccc(F)c2)C1 (stereo not drawn)	-2%	?	-22%	-3%
Cc1ccc(-c2cnco2)cc1	1%	14%	11%	36%
CC(=O)Nc1scc(-c2ccccc2)[n+]1-c1ccc(C)cc1	-4%	50%	-14%	6%
Cc1cc(C)n2nc(C(=O)N/N=C/c3c4ccccc4cc4ccccc34)nc2n1	6%	12µM*	3%	-9%
COc1cc(Cl)c(C)cc1NC(=O)COc1ccc(C)nc1[N+](=O)[O-]	-3%	-4%	-7%	36%
CC1CC=C2C(C#N)=C(N)C(C#N)(C#N)C(c3cccs3)C2C1 (stereo not drawn)	1%	19%	50µM*	?
CCOC(=O)c1ccc(NC(=O)c2cccc(S(=O)(=O)N3CCOCC3)c2)cc1	-2%	4%	-7%	6.6µM*
CCCCC(=O)Nc1cccc2c1C(=O)N(c1ccccc1)C2=O	-3%	0.93µM*	-15%	3%
CCOC(=O)C(=O)NCC(c1cccs1)S(=O)(=O)c1ccc(F)cc1 (stereo not drawn)	.	12µM*	-14%	?
SMILES	SARS PLP yeast	Pf growth 96h	Sm TGR block	Pf growth 48h
CN(CCc1ccccn1)C(=O)Nc1ccc(Cl)cc1	.	36%	-1%	74%
CCSc1nsc(NC(=O)Nc2ccc(F)cc2F)n1	-3%	-19%	0%	-1%
COc1ccc(-c2nc3ccccc3c(=O)n2CCOc2c(C)cccc2C)cc1	7%	-78%	-2%	12µM*
Cc1ccc(C)c(NC(=O)c2ccc3c(c2)CCCN3S(C)(=O)=O)c1	.	.	1%	.
Cc1ccc(NC(=O)CSc2nc3nccnc3c(=O)n2CCc2c[nH]c3ccccc23)cc1C	.	.	-2%	.
COCCn1c(C)cc(C(=O)CSc2nc3ccccc3c(=O)[nH]2)c1C	8%	0.29µM*	-23%	10%
COc1ccc(/C=C/c2nc(S(=O)(=O)c3ccccc3)c(N(C)C)o2)cc1OC	-4%	?	?	?
COC(=O)c1ccc(CN2CCCC(CNC(=O)Cc3ccc(OC)cc3)C2)cc1 (stereo not drawn)	-3%	?	5%	21%
Cc1onc(-c2ccccc2)c1C(=O)N(Cc1ccco1)Cc1cccs1	-1%	?	18µM*	-20%
COc1cccc(CN2CCN(C(=O)c3ccco3)CC2)c1	2%	0.83µM*	-5%	43%
